Data taken from PubChem BioAssay (NCI).
The panel holds about 83,000 compounds, 20% with a hit somewhere; the sample as a whole holds those more often.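 Treatment: one concentration, 48 hours, 96-well format. Scoring: percent growth, with anything below 10 considered active.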 Calls of active or inactive are those of the source.

The molecules below were run on HL-60(TB) leukemia (assay: NCI-60 one-dose screen, 48 h (100 = growth as untreated, 0 = no growth, -100 = all killed)). Details: 10 µM unless noted.
COc1ccc(/C=C/C(=O)c2ccc(S(=O)(=O)NCCNc3nc(N(C)C)nc(N4CCOCC4)n3)cc2)cc1 was tested, and the growth was 67.1% (inactive). With COc1cc(/C=C/C(=O)c2cnn(-c3cc(=O)[nH]c4ccc(Cl)cc34)c2C)cc(OC)c1OC the growth was -23.1% (active). In the case of CCOC(=O)C1=C(N)N(c2ccccc2)C2=C(C(=O)CC(C)(C)C2)C1c1ccc(N2CCOCC2)cc1 (stereo not given), the growth is reported as 101% (inactive). In the case of Cn1cc(-c2nc(N)nnc2-c2c[nH]c3ccccc23)c2cc(Br)cnc21, the growth is reported as 4.17% (active). For COc1ccc(NC(=O)Cn2c3c(sc2=O)[C@H]2[C@@H](O)[C@@H](O)[C@H](O)[C@@H]2CS3)cc1, the growth was 98.1% (inactive). With CN(C)CCCc1ccc(Nc2cnn(C)c(=O)c2Cl)cc1 the growth was 81% (inactive). O=c1[nH]c(=O)c2c(-c3cc4ccccc4oc3=O)ccnc2[nH]1 was tested, and the growth was 106% (inactive). For COc1ccc(C(SCCNCc2cc(N(C)C)ccn2)(c2ccccc2)c2ccccc2)cc1, the growth was -43.7% (active). In the case of Clc1ccc2c(NCCNC34CC5CC(CC(C5)C3)C4)ccnc2c1, the growth is reported as -53.1% (active). With Cc1ccc(Cl)cc1NC(=O)Nc1nc2ccc([N+](=O)[O-])cc2s1 the growth was 1.69% (active). In the case of COc1ccc(/C=C2\C(=O)Nc3ccc(Cl)cc32)cc1OCc1ccccn1, the growth is reported as 64.7% (inactive). With COc1ccc(C2=Nc3c(N)nc(N)nc3NC(c3ccc(Oc4nc(Nc5ccc(F)cc5)nc(N(C)C)n4)c(OC)c3)C2)cc1 (stereo not given) the growth was 32.6% (inactive). COc1cc(OC(F)(F)F)ccc1C(=O)Nc1sc2c(c1C#N)CCC(=O)C2 was tested, and the growth was 38% (inactive). CNCc1cccc2c1OCCCCCC[C@@](C)(O)CC1(CC1)S(=O)(=O)c1ccc(cc1)-c1cnc(N)c(n1)C(=O)N2 was tested, and the growth was -61.1% (active). CN(C)c1nc(NCCNS(=O)(=O)c2ccc(C3=Nc4c(N)nc(N)nc4NC(c4ccccc4)C3)cc2)nc(Nc2ccc(F)cc2)n1 (stereo not given) was tested, and the growth was -6.76% (active). With Cc1nc2sccn2c1-c1nnc(SCC(C)C)o1 the growth was 93.2% (inactive). COc1ccc(Cc2nn(CC(=O)N/N=C/c3ccc([N+](=O)[O-])cc3)c(=O)c3c(C)noc23)cc1 was tested, and the growth was 109% (inactive). N#Cc1cc(-c2ccnc(Nc3ccc(N4CCN(C5COC5)CC4)cc3)n2)ccc1N1CCCC1 was tested, and the growth was 48.1% (inactive). With C=CCn1c(O)c(N=Nc2nc(-c3cc4ccccc4oc3=O)cs2)c2ccccc21 the growth was 111% (inactive). For Cc1cnc2ccc(Oc3ccccc3-c3ccccc3)nn12, the growth was 107% (inactive). In the case of CCCCSc1nc(Nc2ccc(/C(C)=N/NC(N)=S)cc2)c(C#N)c(-c2ccccc2)n1, the growth is reported as 79.3% (inactive). With CC(=O)Nc1ccc(-c2nc3cc(-c4ccc(O)cc4)ccc3n2C)cc1 the growth was 26% (inactive). In the case of CCOP(=O)(OCC)O[C@H]1CC[C@]2(C)[C@H]3CC[C@@H]4[C@@H]([C@](C)(O)CCC=C(C)C)CC[C@@]4(C)[C@]3(C)CC[C@H]2C1(C)C, the growth is reported as 0.463% (active). COc1ccc(C2c3sc4ccc(C)cc4c3Oc3nc[nH]c(=O)c32)cc1 (stereo not given) was tested, and the growth was 85.2% (inactive). For CCCCNc1ccc2c3c(cccc13)C(=O)N(c1cccc(-c3nn(-c4ccccc4)cc3-c3nc4ccccc4s3)c1)C2=O, the growth was 106% (inactive). In the case of COc1ccc2[nH]c(=O)c(CSc3cccc(N)c3)cc2c1, the growth is reported as 51.3% (inactive). For O=C(NO)c1ccc(CN2CCN(c3nc(-c4ccccc4)c4ccccc4n3)CC2)cc1, the growth was 7.7% (active). With Cc1ccc([N+](=O)[O-])c(C(=O)Nc2ccc(-c3ccc4c(c3)NC(=O)/C4=C\c3ccc[nH]3)cc2)c1 the growth was 49.5% (inactive). In the case of CCN(CC)c1ccc(/C=N/Nc2nc(-c3ccc(C)cc3)cs2)c(O)c1, the growth is reported as 70% (inactive). For O=c1oc2ccc(-c3ccc(F)cc3F)cc2c(=O)n1-c1ccc(F)cc1, the growth was -40.6% (active). In the case of COc1c(F)ccc(C(=O)Nc2ccc3nc(NC(=O)C4CCCN(S(=O)(=O)c5ccc(C(F)(F)F)cc5)C4)sc3c2)c1F (stereo not given), the growth is reported as 101% (inactive). In the case of COc1ccc2[nH]c(=O)c(CSc3nccc(-c4ccc(OC)c(OC)c4)n3)cc2c1, the growth is reported as 16.9% (inactive). COc1ccc(C(=O)/C=C/c2cc(C(F)(F)F)cc(C(F)(F)F)c2)cc1S(N)(=O)=O was tested, and the growth was 2.43% (active). In the case of O=C(COc1ccc(NC(=O)Nc2ccc(Cl)c(Cl)c2)cc1)N=Nc1c(O)[nH]c2ccc(Cl)cc12, the growth is reported as -23% (active). With O=C(NNC(=O)c1ccc(OCc2nc3ccc(Cl)cc3[nH]2)cc1)Nc1ccc(Cl)c(Cl)c1 the growth was 103% (inactive).
